From PubChem BioAssay (NCATS) come the findings set out here.

Test [1] deals with Estrogen receptor (Homo sapiens) (UniProt P03372). Put plainly: qHTS assay for small molecule antagonists of estrogen receptor alpha signaling (AID 588513; active means well fitted curve in the direction sought with a large enough effect in the signal ratio, with a control signal flat, not every such curve was filed as active; the % refers to the signal ratio; further: on the % scale 0 is the no-effect control and ±100 the full control effect). The gist of the method:
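Cells were plated at 5000/well and incubated 4 h at 37 C. Compounds were added as 1:2 dilution series, duplicates. 17-beta-estradiol (0.5nM final) was added for 18 h before CCF4 detection.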
Background: qHTS replaces the single test concentration by a dilution series.

The target of test [2] is Peroxisome proliferator-activated receptor gamma (Homo sapiens) (UniProt P37231). The test is described as follows: qHTS assay for small molecule agonists of peroxisome proliferator-activated receptor gamma signaling (AID 588536; active means well fitted curve in the direction sought with a large enough effect in the signal ratio, with a control signal flat, not every such curve was filed as active; the % refers to the signal ratio;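 further: 0% = DMSO basal wells and 100% = rosiglitazone at 2 µM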). The gist of the method: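 This is an agonist-mode beta-lactamase reporter assay in HEK293 PPAR-gamma-UAS-bla cells with 1% charcoal/dextran FBS. Compound titrations ran 16 h at 37 C before CCF4 detection. EC50 and efficacy are Hill fits scaled to 2 uM rosiglitazone (100%) and DMSO basal.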
Peroxisome proliferator-activated receptor gamma (Homo sapiens), sequence (P37231 whole entry, looked up): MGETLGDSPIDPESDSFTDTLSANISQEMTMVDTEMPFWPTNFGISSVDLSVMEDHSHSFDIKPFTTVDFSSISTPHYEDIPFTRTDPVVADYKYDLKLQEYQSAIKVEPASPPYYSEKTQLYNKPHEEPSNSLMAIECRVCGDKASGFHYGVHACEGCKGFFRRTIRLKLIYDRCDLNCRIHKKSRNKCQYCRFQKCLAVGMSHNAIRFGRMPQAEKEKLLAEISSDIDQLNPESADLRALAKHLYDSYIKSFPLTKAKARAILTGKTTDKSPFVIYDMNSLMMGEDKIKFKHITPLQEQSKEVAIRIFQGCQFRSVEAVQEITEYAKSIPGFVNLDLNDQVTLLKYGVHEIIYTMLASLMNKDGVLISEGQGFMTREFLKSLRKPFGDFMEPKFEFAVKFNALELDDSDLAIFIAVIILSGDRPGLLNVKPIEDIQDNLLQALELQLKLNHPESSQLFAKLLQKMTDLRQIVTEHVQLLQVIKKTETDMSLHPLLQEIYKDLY

Test [3] has as its target Thyroid hormone receptor beta (Homo sapiens) (UniProt P10828). Put plainly: qHTS assay for small molecule agonists of thyroid hormone receptor beta signaling (AID 588545; calls by dose curve;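 further: 0% = DMSO only and 100% = 10 nM T3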). The gist of the method:
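Stimulation of a TR-driven beta-lactamase reporter was quantified in GripTite HEK 293 cells. Compound series ran for 18 hrs; curves were normalized to T3 and DMSO controls and fitted to yield EC50.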

A short description of test [4]: qHTS assay for small molecule antagonists of retinoid X receptor alpha signaling (AID 588546; active means well fitted inhibition curve with a large enough effect in the signal ratio, with a control signal flat, not every such curve was filed as active; the % refers to the signal ratio;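 further: cells stimulated with 9-cis-retinoic acid as agonist; on the % scale 0 is the no-effect control and ±100 the full control effect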). As to conditions: HEK293T RXRa-UAS-bla, beta-lactamase ratio, antagonist mode; measured here: W530 green channel, cytotoxicity proxy. The procedure, abridged: (§1)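 Beta-lactamase reporter inhibition, read as CCF4 fluorescence ratio (ex 405, em 460/530 nm) after 2 h at RT. HEK293T UAS-bla cells, 2500/well, were stimulated with 9-cis-RA at 500 or 100 nM final alongside test compound for 18 h at 37 C.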

Test [5] has as its target Retinoic acid receptor RXR-alpha (Homo sapiens) (UniProt P19793). The description is as above. As to conditions: HEK293T RXRa-UAS-bla, beta-lactamase ratio, antagonist mode. The gist of the method: as §1
In test [6] the target is Peroxisome proliferator-activated receptor alpha (Homo sapiens) (UniProt Q07869). Put plainly: qHTS assay for small molecule agonists of the peroxisome proliferator-activated receptor alpha (PPARalpha) signaling pathway (AID 651778). Further: % of control where 0% means no effect. As to conditions: PathHunter PPARalpha complementation, chemiluminescence, 6 h; max response: stronger effect = higher value. The procedure, abridged: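 Cells plated at 2,000/well and held overnight at 37 C, 5% CO2, then compound added by pin tool for 6 hr; after PathHunter detection reagent and 60 min at room temperature, chemiluminescence from enzyme complementation was read.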
Peroxisome proliferator-activated receptor alpha (Homo sapiens), sequence (Q07869 whole entry, looked up): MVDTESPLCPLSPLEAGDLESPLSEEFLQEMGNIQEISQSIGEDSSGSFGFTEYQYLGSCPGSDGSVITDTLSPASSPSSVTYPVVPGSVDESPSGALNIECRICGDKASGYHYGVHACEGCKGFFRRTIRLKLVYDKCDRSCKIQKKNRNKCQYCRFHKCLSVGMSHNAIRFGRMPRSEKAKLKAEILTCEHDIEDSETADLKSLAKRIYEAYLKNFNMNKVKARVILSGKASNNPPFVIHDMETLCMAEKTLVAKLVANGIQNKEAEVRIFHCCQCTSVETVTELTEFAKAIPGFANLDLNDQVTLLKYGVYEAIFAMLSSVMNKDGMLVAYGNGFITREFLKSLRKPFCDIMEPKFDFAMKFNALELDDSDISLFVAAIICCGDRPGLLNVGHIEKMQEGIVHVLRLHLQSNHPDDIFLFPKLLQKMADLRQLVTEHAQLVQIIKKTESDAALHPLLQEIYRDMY

Test [7] can be described thus: qHTS assay for small molecule agonists of the antioxidant response element (ARE) signaling pathway measured by Nrf2-dependant transcriptional activity (AID 720636; active means well fitted curve in the direction sought with a large enough effect in the repeat runs; an effect the other way counts as inactive or inconclusive; further: potency means the concentration at half of the fitted maximal effect; on activation: % of control where 0% means no effect). The procedure, abridged:
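ARE-luc HepG2 cells carrying an Nrf2-responsive luciferase reporter, in medium with 1% dialyzed FBS, exposed to compound for 16 hr at 37 C, 5% CO2. Luminescence read 30 min after ONE-Glo addition.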

A short description of test [8]: qHTS assay for small molecule agonists of the antioxidant response element (ARE) signaling pathway measured by Nrf2-dependant transcriptional activity - cell viability counter screen (AID 720653; active means well fitted curve in the direction sought with a large enough effect in the repeat runs; an effect the other way counts as inactive or inconclusive; further: on the % scale 0 is the no-effect control and ±100 the full control effect). As to conditions: ARE-bla HepG2 viability, CellTiter-Glo ATP luminescence, 16 h; max response: stronger effect = lower value. The procedure, abridged:
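ARE-bla HepG2 cells (2,000/well) rested 5 hrs at 37C/5% CO2, then exposed to compounds in DMSO for 16 hrs. Viability was read in the same wells as intracellular ATP by luminescence, 30 min at room temperature after reagent addition.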

A short description of test [9]: qHTS assay for cell viability of HEK293 cells (AID 743288). Further: on the % scale 0 is the no-effect control and ±100 the full control effect; nearly all actives have a fitted effect of over 50% in size. As to conditions: ATP luminescence (CellTiter-Glo), 18 h; max response: stronger effect = lower value. The procedure, abridged:
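Quantitative high-throughput screen: compounds were pinned onto parental HEK293 cells (2,000 per well) after a minimum 5 h settling at 37 C, incubated 18 h at 37 C, and intracellular ATP measured by luciferase luminescence.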

Test [10] in a line: qHTS assay for cell viability of the p53RE-bla HCT-116 cell line (AID 743292). Further: on the % scale 0 is the no-effect control and ±100 the full control effect; nearly all actives have a fitted effect of over 55% in size. The gist of the method: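 CellSensor p53RE-bla HCT-116 cells (4,000/well) pre-incubated 5 h at 37 C, then exposed to compounds in DMSO for 16 h at 37 C. Viability read as ATP content by CellTiter-Glo luminescence after 30 min at room temperature.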
In test [11] the target is Nuclear receptor subfamily 1 group I member 2 (Rattus norvegicus) (UniProt Q9R1A7). Put plainly: qHTS assay for small molecule activators of the rat pregnane X receptor (rPXR) signaling pathway (AID 651751; call rule not given here; further: 0% is about no effect). As to conditions: rPXR reporter cells, luciferase (One-Glo), 24 h.
Nuclear receptor subfamily 1 group I member 2 (Rattus norvegicus), sequence (Q9R1A7 whole entry, looked up): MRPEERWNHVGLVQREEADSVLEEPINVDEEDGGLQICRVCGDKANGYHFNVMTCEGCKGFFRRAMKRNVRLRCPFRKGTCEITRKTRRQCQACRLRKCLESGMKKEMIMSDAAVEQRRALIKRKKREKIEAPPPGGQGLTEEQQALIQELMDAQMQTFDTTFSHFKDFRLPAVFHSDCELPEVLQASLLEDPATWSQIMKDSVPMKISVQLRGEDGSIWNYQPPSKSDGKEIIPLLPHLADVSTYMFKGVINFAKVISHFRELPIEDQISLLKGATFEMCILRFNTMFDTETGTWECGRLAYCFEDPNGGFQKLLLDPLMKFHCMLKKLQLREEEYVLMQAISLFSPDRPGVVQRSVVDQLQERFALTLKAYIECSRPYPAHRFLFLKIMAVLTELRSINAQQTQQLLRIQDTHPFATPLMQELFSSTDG
Test [12] has as its target Estrogen receptor (Homo sapiens) (UniProt P03372). The test is described as follows: qHTS assay for small molecule agonists of estrogen receptor alpha signaling (AID 588514; calls by dose curve;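 further: 0% = vehicle only and 100% = reference agonist; nearly all actives have a fitted effect of over 70% in size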). The gist of the method:
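EC50 and efficacy came from Hill fits of beta-lactamase reporter signal (CCF4 dye, 2 h at room temperature) scaled between DMSO and 20 nM 17-beta-estradiol. Agonist mode: HEK293 ER-alpha-UAS-bla cells in charcoal/dextran-stripped serum medium, 18 h compound exposure at 37 C.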

In test [13] the target is Glucocorticoid receptor (Homo sapiens) (UniProt P04150). Put plainly: qHTS assay for small molecule agonists of glucocorticoid receptor signaling (AID 588532; active means well fitted curve in the direction sought with a large enough effect in the signal ratio, with a control signal flat; the % refers to the signal ratio;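 further: 100% = dexamethasone at 0.1 µM and 0% = DMSO only wells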). To be noted: HeLa MMTV-bla, beta-lactamase ratio, agonist, 18 h; stronger effect = higher value; percent of dexamethasone control, DMSO zero. The gist of the method:
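Stimulation of a glucocorticoid response element-driven beta-lactamase gene was measured in HeLa cells. Responses were scaled between DMSO basal and 0.1 uM dexamethasone, then fitted for half-maximal stimulation.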

A short description of test [14]: qHTS assay for small molecule agonists of retinoid X receptor alpha signaling (AID 588544). To be noted: HEK293T RXRa-UAS-bla, beta-lactamase reporter, 18 h; 530 nm emission.
Test [15] deals with Thyroid hormone receptor beta (Homo sapiens) (UniProt P10828). The test is described as follows: qHTS assay for small molecule antagonists of thyroid hormone receptor beta signaling (AID 588547; active means well fitted inhibition curve with a large enough effect in the signal ratio, with a control signal flat, not every such curve was filed as active; the % refers to the signal ratio;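 further: cells stimulated with 0.4 nM T3 agonist during compound exposure; series mostly up to about 77 µM; on the % scale 0 is the no-effect control and ±100 the full control effect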). As to conditions: TR-UAS-bla HEK293, beta-lactamase ratio, antagonist mode, 18 h. The gist of the method:
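TR-UAS-bla GripTite HEK293 cells in 2% charcoal/dextran FBS medium were preincubated 4 h at 37 C, given compound (0.59 nM to 92 uM) plus 0.4 nM T3 (final) for 18 h, then CCF4 for 2 h at RT; Hill fit gave IC50.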

Test [16] can be described thus: qHTS assay for small molecule activators of the p53 signaling pathway (AID 651743; active means well fitted activation curve with a large enough effect in the signal ratio, not every such curve was filed as active; the % refers to the signal ratio; further: series mostly up to about 92 µM; % of control where 0% means no effect). To be noted: HCT-116 p53RE-bla, beta-lactamase FRET ratio, 16 h; activation: stronger effect = higher value. The gist of the method:
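Agonist-mode quantitative HTS in HCT-116 cells carrying a p53-response-element beta-lactamase reporter; 16 h compound treatment at 37 C, then FRET substrate loading for 2 h at room temperature and fluorescence read.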

A short description of test [17]: qHTS assay for environmental chemicals that activate the Aryl hydrocarbon Receptor (AhR) signaling pathway (AID 651777). Further: % of control where 0% means no effect; nearly all actives have a fitted effect of over 15% in size. As to conditions: 1A2-DRE human hepatoma cells, luciferase, 24 h; activation: stronger effect = higher value. The procedure, abridged:
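Human hepatoma 1A2-DRE cells stably carrying a DRE/CYP1A2 promoter–luciferase reporter, 1,200 cells/well, exposed to compound 24 hr at 37 C. Luciferase read by One-Glo luminescence after 30 min at room temperature; increased signal marks AhR activation.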

Test [18] is described as follows: qHTS assay for small molecule activators of the human pregnane X receptor (PXR) signaling pathway (AID 720659; call rule not given here; further: 0% is about no effect).
Test [19] can be described thus: qHTS assay for small molecule antagonists of peroxisome proliferator-activated receptor delta signaling (AID 588535; active means well fitted inhibition curve with a large enough effect in the signal ratio, with a control signal flat, not every such curve was filed as active; the % refers to the signal ratio;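 on max response: cells co-treated with a PPAR-delta agonist as stimulator during compound exposure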). As to conditions: HEK293T PPARd-UAS-bla, beta-lactamase FRET ratio, 18 h; 460 nm channel. The procedure, abridged: (§2)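 Inhibition of PPAR-delta response element-driven beta-lactamase expression is measured in HEK293T cells exposed to a compound titration series for 18 hrs at 37 C. Half-maximal inhibition comes from Hill equation fitting.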

In test [20] the target is Peroxisome proliferator-activated receptor delta (Homo sapiens) (UniProt Q03181). Described as above. The gist of the method:
as §2

Results filed as inconclusive are left out. The source made the active and inactive calls. Unless noted, the call rests on the fitted dose curve; in most records, active means well fitted curve in the direction sought with a large enough effect; inconclusive means small, poorly fitted or top-dose-only effect, or another doubt; inactive means no such curve, though single readings can be large; an effect the other way counts as inactive or inconclusive.

Thyroid hormone receptor beta (Homo sapiens), sequence (P10828 whole entry, looked up): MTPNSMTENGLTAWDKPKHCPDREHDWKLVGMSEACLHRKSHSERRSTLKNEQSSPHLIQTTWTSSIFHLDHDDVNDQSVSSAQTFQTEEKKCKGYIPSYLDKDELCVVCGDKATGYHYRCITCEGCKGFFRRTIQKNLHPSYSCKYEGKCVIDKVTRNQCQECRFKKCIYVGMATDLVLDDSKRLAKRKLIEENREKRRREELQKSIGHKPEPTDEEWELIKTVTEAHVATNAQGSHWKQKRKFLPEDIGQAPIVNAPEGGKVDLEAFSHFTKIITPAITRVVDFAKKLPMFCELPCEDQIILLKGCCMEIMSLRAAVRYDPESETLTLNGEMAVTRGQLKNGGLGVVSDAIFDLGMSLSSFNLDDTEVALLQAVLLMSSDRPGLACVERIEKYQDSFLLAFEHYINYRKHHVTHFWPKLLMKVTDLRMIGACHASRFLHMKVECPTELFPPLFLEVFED
Peroxisome proliferator-activated receptor delta (Homo sapiens), sequence (Q03181 whole entry, looked up): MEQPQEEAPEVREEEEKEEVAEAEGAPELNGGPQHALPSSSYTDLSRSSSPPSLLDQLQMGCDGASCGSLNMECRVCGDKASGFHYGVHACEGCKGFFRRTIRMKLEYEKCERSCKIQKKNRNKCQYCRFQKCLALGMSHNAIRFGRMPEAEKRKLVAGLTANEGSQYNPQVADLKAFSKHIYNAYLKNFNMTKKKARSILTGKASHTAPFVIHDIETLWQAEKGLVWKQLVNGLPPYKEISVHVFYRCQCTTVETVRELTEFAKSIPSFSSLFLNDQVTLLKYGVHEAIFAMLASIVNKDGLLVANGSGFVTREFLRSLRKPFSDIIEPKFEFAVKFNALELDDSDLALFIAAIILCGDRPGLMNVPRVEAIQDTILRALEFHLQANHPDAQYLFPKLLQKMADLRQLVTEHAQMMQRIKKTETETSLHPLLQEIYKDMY
Retinoic acid receptor RXR-alpha (Homo sapiens), sequence (P19793 whole entry, looked up): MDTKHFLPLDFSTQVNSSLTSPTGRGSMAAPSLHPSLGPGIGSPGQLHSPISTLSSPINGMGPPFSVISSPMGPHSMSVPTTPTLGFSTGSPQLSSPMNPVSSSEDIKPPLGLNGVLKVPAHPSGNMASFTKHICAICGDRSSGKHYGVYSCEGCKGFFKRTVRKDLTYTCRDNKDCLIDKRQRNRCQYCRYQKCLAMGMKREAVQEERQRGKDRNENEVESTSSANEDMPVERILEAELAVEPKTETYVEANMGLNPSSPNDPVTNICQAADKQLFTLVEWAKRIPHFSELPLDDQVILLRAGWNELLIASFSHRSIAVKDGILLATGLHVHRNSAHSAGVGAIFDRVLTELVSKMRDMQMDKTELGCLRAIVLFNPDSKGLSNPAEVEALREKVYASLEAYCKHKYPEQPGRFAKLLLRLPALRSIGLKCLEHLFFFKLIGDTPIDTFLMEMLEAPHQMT
Estrogen receptor (Homo sapiens), sequence (P03372 whole entry, looked up): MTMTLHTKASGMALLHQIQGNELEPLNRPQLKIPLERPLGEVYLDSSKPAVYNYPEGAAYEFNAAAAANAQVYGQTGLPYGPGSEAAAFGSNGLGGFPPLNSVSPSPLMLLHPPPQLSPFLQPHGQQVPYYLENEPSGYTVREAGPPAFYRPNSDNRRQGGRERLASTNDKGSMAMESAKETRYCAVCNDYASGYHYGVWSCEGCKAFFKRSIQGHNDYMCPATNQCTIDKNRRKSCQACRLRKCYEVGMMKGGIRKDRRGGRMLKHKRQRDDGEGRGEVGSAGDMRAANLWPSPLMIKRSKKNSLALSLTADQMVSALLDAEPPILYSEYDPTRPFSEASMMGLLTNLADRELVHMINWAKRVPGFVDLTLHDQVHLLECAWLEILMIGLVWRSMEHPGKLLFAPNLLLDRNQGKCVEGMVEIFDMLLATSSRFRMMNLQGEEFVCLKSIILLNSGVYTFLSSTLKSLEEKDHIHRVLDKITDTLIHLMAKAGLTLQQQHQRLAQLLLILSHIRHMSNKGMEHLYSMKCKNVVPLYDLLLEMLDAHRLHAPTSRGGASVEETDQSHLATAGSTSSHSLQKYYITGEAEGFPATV
Glucocorticoid receptor (Homo sapiens), sequence (P04150 whole entry, looked up): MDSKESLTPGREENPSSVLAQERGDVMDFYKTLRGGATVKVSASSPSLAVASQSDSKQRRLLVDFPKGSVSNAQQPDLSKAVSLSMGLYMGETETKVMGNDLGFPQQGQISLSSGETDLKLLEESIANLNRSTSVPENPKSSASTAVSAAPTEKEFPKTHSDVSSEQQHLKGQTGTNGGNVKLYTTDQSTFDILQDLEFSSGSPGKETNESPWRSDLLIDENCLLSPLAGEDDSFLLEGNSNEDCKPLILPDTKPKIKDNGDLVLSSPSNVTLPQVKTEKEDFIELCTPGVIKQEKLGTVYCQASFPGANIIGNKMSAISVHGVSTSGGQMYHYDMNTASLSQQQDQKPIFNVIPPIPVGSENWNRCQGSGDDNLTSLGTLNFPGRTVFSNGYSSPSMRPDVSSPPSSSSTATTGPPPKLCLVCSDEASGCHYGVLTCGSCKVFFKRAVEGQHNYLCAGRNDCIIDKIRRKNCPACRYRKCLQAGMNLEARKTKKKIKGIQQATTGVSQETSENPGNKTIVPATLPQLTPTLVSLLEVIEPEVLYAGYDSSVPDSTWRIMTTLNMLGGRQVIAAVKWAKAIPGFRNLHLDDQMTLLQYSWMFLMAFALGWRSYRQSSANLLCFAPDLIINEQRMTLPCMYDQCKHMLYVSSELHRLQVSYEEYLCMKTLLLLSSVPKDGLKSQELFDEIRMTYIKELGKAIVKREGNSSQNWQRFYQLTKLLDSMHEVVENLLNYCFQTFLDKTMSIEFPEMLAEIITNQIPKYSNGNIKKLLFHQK

As to `Oc1ccc2ccccc2c1N=Nc1ccccc1`, the Potency result in test [1], in test [3] and in test [10] was “inactive” each time. Besides, in test [2], the result was inactive. Besides, the max response is -13.8% in test [4]; -15.2% (inactive) in test [5]; 0.672% (inactive) in test [6]; -25.3% (inactive) in [8]; -20.8% (inactive) in [9]; 5.24% (inactive) in [11]. For the same compound, the Potency in test [7] was 9.69 µM (active).
On to `c1cc(-c2ccncc2)ccn1`, for which the Potency entry in test [1], in test [12], in test [3], in test [7] and in [10] was “inactive” each time. For the same compound, the results for the activation in [13], in [16] and in test [17] were -9.26% (inactive), -5.33% (inactive) and 0.354% (inactive), respectively. The compound was called inactive in test [2] and in [18]. Moreover, the max response is 22% in test [14]; 17.1% in test [4]; -37.6% (inactive) in test [5]; -5.96% (inactive) in test [8]; -10.3% (inactive) in [9]; -2.25% (inactive) in test [11]. Also, in test [15], the activity change % (negative = inhibition) was -17.5% (inactive).
For `O=C(O)c1ccc(C(=O)O)c(C(=O)O)c1`, the Potency entry in test [12], in [20], in test [3], in test [7] and in test [10] was “inactive” each time. Moreover, the values for the activation in test [13] and in test [17] were -1.87% (inactive) and 0.771% (inactive), respectively. The max response in test [19] is -62.8%; in [14], -17.6%; in [4], -4.49%; in test [5], -0.212% (inactive); in test [6] it was -1.17% (inactive); in test [8], -4.75% (inactive). Further, the max response in test [9] is -0.128% (inactive); in test [11], 0.399% (inactive). Besides, the result in [2] and in [18] was inactive. Moreover, the activity change % (negative = inhibition) in [15] was 8.09% (inactive).
Consider `CCCCCCCCCCCCCCN`, for which the Potency entry in [12], in test [20], in test [3], in test [7] and in [10] was “inactive” in each case. Further, the results for the activation in test [13], in test [16] and in test [17] were -4.59% (inactive), 2.13% (inactive) and -0.123% (inactive), respectively. The max response in test [19] was -7.23%; in test [14] it was -19.1%; in [4], -5.44%; in [5], -5.01% (inactive); in test [8], 4.41% (inactive); in test [9], -3.28% (inactive). Also, the max response in test [11] was 1.71% (inactive). Besides, the outcome in [2] and in [18] was inactive.
Turning to `CSc1ccc(Cl)cc1`, the Potency entry in test [12], in test [20], in [3], in test [7] and in test [10] was “inactive” throughout. In addition, the activation is -2.12% (inactive) in test [13] and -3.53% (inactive) in [17]. Further, the max response is 24.7% in test [19]; 8.86% in test [14]; 18.6% in [4]; -0.0243% (inactive) in test [6]; -9.05% (inactive) in test [8]; -19.5% (inactive) in [9]. The max response in [11] was -1.44% (inactive). The compound was called inactive in test [2] and in [18].
On to `NN(c1ccccc1)c1ccccc1`, for which the Potency entry in [12], in test [20], in [3], in [7] and in [10] was “inactive” throughout. For the same compound, the values for the activation in test [13], in test [16] and in [17] were -3.55% (inactive), -3.49% (inactive) and 3.15% (inactive), respectively. In addition, the max response in test [19] was 23.6%; in test [14], -8.85%; in test [4], -11.7%; in test [5], -14.4% (inactive); in [8], -7.4% (inactive); in test [9], -10.4% (inactive). Further, the max response in test [11] is 1.92% (inactive). Further, the outcome in test [2] was inactive. In test [15], the activity change % (negative = inhibition) was 4.53% (inactive).
